Experimental data taken from PubChem BioAssay AID1159580 (chemical genetic matrix, 2015).
The campaign covered roughly 5,500 compounds. About 2,000 (36%) were called active. About 18% were inconclusive and are not listed. Cut-off read from the data, not from the text of the source: active = normalized growth mostly below about 0.91 (no sharp cut-off); inconclusive = no clear call, values can overlap the other calls; inactive = mostly above about 0.92. This is one part of the list.

Assay: chemical genetic growth profiling, strain panel (AID 1159580);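 note: tested at 20 µM; growth read once vehicle control cultures reached saturation at 30 °C; 1 = growth at the plate median or of vehicle wells; lower values mean less growth of the strain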
Conditions: S. cerevisiae deletion strains, growth OD
[1] = locus YAL040C, strain CLN3, hits give low values
[2] = locus YCL061C, strain MRC1 (second series), hits give low values
[3] = locus YDR150W, strain NUM1, hits give low values
[4] = locus YDR363W, strain ESC2, hits give low values
[5] = locus YER002W, strain NOP16, hits give low values
[6] = locus YMR307W, strain GAS1, hits give low values
[7] = locus YNL175C, strain NOP13, hits give low values
[8] = locus YNL197C, strain WHI3, hits give low values
[9] = locus YNL224C, strain SQS1, hits give low values
[10] = locus YOR083W, strain WHI5 (second series), hits give low values
[11] = locus YPL055C, strain LGE1, hits give low values

Measured: normalized growth

N[C@H](CO)C(=O)O
inactive: locus YAL013W, strain DEP1, hits give low values 1.03 | [1] 1.01 | [2] 1 | [3] 1 | [4] 1.03 | [5] 0.986 | locus YJR075W, strain HOC1, hits give low values 1.01 | [6] 1 | locus YNL128W, strain TEP1, hits give low values 0.999 | [7] 0.995 | [8] 0.999 | [9] 0.997 | locus YNL322C, strain KRE1, hits give low values 1 | [10] 0.996 | [11] 1.02

COC(=O)[C@@H](N)Cc1ccc(O)c(O)c1
inactive: [1] 1.03 | [2] 0.971 | [3] 0.958 | [4] 1 | [5] 1 | [6] 0.995 | [7] 1 | [8] 0.984 | [9] 1 | [10] 0.993 | [11] 0.971 | locus YPL241C, strain CIN2, hits give low values 1.01
